Assay results from the supplement of paper PMC10849652.
Of roughly 8,800 targets only a part is listed; those with a hit were picked by preference. About 0.5% of all pairs of compound and target were hits.

Columns and labels:
Experiment in all cases: log2 fold change, soluble protein after heating vs DMSO (PISA); higher = thermal stabilisation; K562 lysate, 10 uM; active = over 0.2 and 3.5 SD of the protein, either way, in both replicates (recomputed)
[1] = compound: CCCS(=O)(=O)Nc1ccc(F)c(C(=O)c2c[nH]c3ncc(-c4ccc(Cl)cc4)cc23)c1F [vemurafenib]
Method in brief: (§1)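 The values are log-two fold changes in thermal stability compared with solvent controls and come from duplicates. They were obtained by TMTpro 16plex LC-MS/MS, with channel sums equalised, on the supernatant after 21,000xg for 90 min. That supernatant came from crude K562 extract at 1 mg/mL protein treated with 10 μM compound for 30 min, heated for 3 min across 48°C-58°C, pooled and brought to 0.5% NP-40 at 4°C.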

[2] = compound: CCCS(=O)(=O)Nc1ccc(F)c(C(=O)c2c[nH]c3ncc(Cl)cc23)c1F
Method in brief: as §1

[3] = compound: CCN(CCCOc1ccc2c(Nc3cc(CC(=O)Nc4cccc(F)c4)[nH]n3)ncnc2c1)CCOP(=O)(O)O [barasertib]
Method in brief: as §1

[4] = compound: CC[C@@H]1C(=O)N(C)c2cnc(Nc3ccc(C(=O)NC4CCN(C)CC4)cc3OC)nc2N1C1CCCC1
Method in brief: as §1

[5] = compound: CC[C@@H]1C(=O)N(C)c2cnc(Nc3ccc(C(=O)N[C@H]4CC[C@H](N5CCN(CC6CC6)CC5)CC4)cc3OC)nc2N1C(C)C [volasertib]
Method in brief: as §1

[6] = compound: CCn1c(C(=O)N(C2CC2)C2CC2)cc2c3c(ncn3C)c(Nc3cc(C)n(C)n3)nc21
Method in brief: as §1

[7] = compound: CCn1cc(-c2ccnc3[nH]c(-c4cccc(CN(C)C)c4)cc23)c(-c2ccc(NC(=O)N(C)C)cc2)n1
Method in brief: as §1

[8] = compound: CN1CCC(CNc2ccc3ncc(-c4cccc(OC(F)(F)F)c4)n3n2)CC1
Method in brief: as §1

[9] = compound: CN1CCN(CCOc2cc(OC3CCOCC3)c3c(Nc4c(Cl)ccc5c4OCO5)ncnc3c2)CC1 [saracatinib]
Method in brief: as §1

[10] = compound: CN1CCN(c2nc(C3=C(c4c[nH]c5ccccc45)C(=O)NC3=O)c3ccccc3n2)CC1 [sotrastaurin]
Method in brief: as §1

Measured: log2 fold change

PFKFB3 isoform 4 (UniProt Q16875)
Chain of UniProt Q16875 (Q16875 whole entry, looked up): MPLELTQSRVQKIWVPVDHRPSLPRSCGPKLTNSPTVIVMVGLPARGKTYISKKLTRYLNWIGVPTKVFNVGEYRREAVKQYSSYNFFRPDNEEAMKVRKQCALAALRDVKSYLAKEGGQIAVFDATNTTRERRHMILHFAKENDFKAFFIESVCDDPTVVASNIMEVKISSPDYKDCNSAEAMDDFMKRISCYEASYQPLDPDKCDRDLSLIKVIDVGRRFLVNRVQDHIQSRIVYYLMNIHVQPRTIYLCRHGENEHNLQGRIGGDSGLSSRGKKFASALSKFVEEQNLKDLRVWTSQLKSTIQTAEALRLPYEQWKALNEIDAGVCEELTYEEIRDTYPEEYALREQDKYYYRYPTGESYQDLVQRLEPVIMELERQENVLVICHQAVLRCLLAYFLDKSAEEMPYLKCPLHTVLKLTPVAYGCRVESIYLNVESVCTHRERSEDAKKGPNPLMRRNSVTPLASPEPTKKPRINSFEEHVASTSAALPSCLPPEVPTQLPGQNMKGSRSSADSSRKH
inactive: [1] -0.022 | [2] 0.134 | [3] 0.003 | [4] -0.003 | [5] 0.067 | [6] 0.037 | [7] 0.003 | [8] -0.046 | [9] -0.024 | [10] 0.034

PDPK1 (UniProt O15530)
Chain of UniProt O15530 (O15530 whole entry, looked up): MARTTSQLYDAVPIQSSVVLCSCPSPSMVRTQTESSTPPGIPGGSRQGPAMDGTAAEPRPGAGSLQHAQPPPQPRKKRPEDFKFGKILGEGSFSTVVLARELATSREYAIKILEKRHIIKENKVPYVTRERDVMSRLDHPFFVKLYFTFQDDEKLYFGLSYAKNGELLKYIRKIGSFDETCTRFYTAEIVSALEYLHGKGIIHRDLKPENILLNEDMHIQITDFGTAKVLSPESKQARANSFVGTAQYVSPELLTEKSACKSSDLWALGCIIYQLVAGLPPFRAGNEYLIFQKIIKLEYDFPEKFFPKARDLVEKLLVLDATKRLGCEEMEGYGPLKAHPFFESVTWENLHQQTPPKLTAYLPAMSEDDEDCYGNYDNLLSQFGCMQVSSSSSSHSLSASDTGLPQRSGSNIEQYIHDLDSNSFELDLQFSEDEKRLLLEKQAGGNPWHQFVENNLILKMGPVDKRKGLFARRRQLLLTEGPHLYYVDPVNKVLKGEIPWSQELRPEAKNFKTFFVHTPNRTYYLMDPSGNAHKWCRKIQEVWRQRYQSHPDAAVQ
inactive: [1] -0.03 | [2] -0.002 | [3] -0.027 | [4] -0.06 | [5] -0.047 | [6] 0.012 | [7] 0.041 | [8] -0.017 | [9] -0.025 | [10] 0.133

POLR2F (UniProt U3KPV3)
inactive: [4] 0.13 | [9] -0.051

PRRG1 (UniProt O14668)
Chain of UniProt O14668 (O14668 whole entry, looked up): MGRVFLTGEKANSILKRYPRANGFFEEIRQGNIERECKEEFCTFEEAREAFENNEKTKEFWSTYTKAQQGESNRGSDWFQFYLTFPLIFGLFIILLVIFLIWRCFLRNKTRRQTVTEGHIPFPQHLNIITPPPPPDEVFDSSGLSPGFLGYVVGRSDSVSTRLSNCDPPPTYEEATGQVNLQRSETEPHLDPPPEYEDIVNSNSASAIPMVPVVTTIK
inactive: [6] 0.052

PPIC (UniProt P45877)
Chain of UniProt P45877 (P45877 whole entry, looked up): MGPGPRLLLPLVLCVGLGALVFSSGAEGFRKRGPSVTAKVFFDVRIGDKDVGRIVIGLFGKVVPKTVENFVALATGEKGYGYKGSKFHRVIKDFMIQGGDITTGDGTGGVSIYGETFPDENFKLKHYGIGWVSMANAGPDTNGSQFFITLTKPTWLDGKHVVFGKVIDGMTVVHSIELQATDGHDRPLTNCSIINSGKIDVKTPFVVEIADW
active: [10] -0.453
inactive: [1] -0.009 | [3] 0.203 | [6] 0.078 | [7] -0.112 | [8] 0.124 | [9] -0.004
